# A number with no mark means an inactive call. The list shows a part of the results. The source made the active and inactive calls.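 The calls were made as follows, unless noted: active = mean inhibition above 46.5%, the solvent-only control mean plus 3 SD; inactive = the rest.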
# What was measured:
# [1] = test system: transactivating tegument protein VP16 (Human herpesvirus 1); assay: VP16 transactivation reporter inhibitors, counter-screen for SRC2 inhibitor project, cell-based, luminescence, single concentration (AID 652007; in the data active = inhibition above about 36%); conditions: cell-based VP16 transactivation luciferase reporter, at 8.9 µM, stronger effect = higher value
# [2] = molecular target: Nuclear receptor coactivator 2 (Homo sapiens) (UniProt Q15596); assay: SRC2 coactivator transcriptional activity inhibitors, confirmation, cell-based, luminescence, HEK293, triplicate (AID 652008); conditions: HEK293 GAL4-SRC2 luciferase reporter, at 8.9 µM, stronger effect = higher value;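 also: 0% = DMSO-treated cells and 100% = Gossypol at 36 µM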
# [3] = compounds interfering with TAMRA-BSA probe, counter-screen for TCR-CD3 interaction inhibitor project, biochemical, fluorescence, TAMRA-labeled BSA (AID 652035; in the data active = inhibition above about 23%;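 also: 0% = buffer low control and 100% = reference high control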); conditions: TAMRA-labeled BSA probe fluorescence counterscreen; at 9.4 µM; stronger effect = higher value
# [4] = test system: T-cell receptor (TCR)-CD3 interaction, human; assay: TCR-CD3 interaction inhibitors, retest, confirmation, biochemical, fluorescence, TAMRA-labeled TCR probe (AID 652036; in the data active = inhibition above about 19%); conditions: TAMRA-labeled TCR probe fluorescence binding assay; at 9.4 µM; stronger effect = higher value
# [5] = Gal4-VP16 luciferase reporter inhibitors, counter-screen for COUP-TFII antagonist project, cell-based, luminescence, HEK293 (AID 687007; in the data active = inhibition above about 13%); conditions: at 8.5 µM, stronger effect = higher value
# [6] = molecular target: COUP transcription factor 2 (Homo sapiens) (UniProt P24468); assay: NR2F2 transcriptional activity inhibitors, confirmation, cell-based, luciferase reporter, HEK293, triplicate (AID 687008;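 active = mean inhibition over three repeats above a set limit taken from the earlier primary screen, cut at about 38% in these data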;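 also: 100% = cells given the luciferase reporter alone without the COUP-TF2 vector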); conditions: HEK293 NGFI-A luciferase reporter, luminescence; at 8.5 µM; stronger effect = higher value
# Chain of COUP transcription factor 2 (Homo sapiens) (P24468 whole entry, looked up): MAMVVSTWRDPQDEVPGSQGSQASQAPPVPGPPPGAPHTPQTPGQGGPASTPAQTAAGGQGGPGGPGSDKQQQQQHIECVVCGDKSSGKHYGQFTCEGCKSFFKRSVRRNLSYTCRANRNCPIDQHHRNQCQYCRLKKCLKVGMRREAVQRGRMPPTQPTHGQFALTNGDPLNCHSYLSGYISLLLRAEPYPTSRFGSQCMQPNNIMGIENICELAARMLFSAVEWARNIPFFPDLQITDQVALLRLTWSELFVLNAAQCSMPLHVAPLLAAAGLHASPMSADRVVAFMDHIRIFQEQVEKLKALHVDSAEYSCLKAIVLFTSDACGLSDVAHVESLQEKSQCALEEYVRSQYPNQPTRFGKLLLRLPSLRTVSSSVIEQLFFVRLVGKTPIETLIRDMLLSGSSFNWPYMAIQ
# Chain of Nuclear receptor coactivator 2 (Homo sapiens) (Q15596 whole entry, looked up, the tested form may be a part): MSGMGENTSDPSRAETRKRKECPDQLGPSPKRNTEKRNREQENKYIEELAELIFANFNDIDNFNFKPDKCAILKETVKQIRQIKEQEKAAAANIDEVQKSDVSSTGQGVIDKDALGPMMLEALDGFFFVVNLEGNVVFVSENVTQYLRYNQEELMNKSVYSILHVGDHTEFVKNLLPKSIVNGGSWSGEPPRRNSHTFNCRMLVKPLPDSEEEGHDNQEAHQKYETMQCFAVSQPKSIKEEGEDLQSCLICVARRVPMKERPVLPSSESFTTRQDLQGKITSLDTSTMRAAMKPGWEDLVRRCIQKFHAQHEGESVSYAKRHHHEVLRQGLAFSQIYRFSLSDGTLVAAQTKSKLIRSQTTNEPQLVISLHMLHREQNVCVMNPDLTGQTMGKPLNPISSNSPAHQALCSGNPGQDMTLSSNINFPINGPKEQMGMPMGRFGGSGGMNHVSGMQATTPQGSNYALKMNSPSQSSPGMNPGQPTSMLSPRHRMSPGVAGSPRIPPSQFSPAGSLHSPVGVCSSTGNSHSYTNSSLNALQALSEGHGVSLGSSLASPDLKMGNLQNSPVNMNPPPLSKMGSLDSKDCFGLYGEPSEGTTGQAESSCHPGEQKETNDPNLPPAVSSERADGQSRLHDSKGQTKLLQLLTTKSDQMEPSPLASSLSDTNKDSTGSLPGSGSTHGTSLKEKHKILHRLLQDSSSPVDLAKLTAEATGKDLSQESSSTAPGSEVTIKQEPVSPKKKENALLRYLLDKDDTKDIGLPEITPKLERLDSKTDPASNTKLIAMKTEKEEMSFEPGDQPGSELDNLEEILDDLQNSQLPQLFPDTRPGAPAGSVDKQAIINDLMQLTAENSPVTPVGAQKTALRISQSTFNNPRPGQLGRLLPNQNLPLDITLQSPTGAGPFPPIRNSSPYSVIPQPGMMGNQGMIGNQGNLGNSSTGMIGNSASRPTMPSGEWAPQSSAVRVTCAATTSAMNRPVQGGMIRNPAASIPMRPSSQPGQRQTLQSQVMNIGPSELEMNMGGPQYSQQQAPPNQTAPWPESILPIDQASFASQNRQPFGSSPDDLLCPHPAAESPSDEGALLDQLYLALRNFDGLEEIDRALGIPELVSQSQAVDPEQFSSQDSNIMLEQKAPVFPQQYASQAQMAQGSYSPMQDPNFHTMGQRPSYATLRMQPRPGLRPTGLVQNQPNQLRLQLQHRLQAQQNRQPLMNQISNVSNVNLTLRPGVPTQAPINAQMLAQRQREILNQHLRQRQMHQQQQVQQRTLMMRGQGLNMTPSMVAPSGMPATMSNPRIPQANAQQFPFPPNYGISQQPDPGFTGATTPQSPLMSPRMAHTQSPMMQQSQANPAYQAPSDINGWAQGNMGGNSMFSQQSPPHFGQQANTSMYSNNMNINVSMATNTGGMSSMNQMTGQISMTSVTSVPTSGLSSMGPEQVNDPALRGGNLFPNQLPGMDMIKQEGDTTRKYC
smiles,measurement,setting,value
CCCC(=O)Nc1cccc(NC(=O)c2ccccc2Br)c1,inhibition,[1],-0.46%
same,inhibition,[2],-17.8%
Cc1ccc(O)c(NC(=O)c2cc([N+](=O)[O-])ccc2Cl)c1,inhibition,[1],8.71%
same,inhibition,[2],44.2%
COc1cccc(CNC(=O)C2CCN(S(=O)(=O)c3ccc(F)cc3)CC2)c1,inhibition,[1],16.3%
same,inhibition,[2],-10.1%
COC(=O)[C@H]1C[C@@]2(c3ccccc3)c3ccccc3N(S(=O)(=O)c3ccccc3)[C@H]2N1,inhibition,[1],6.95%
same,inhibition,[2],18.3%
Nc1cccc(-c2cc3ccccc3oc2=O)c1,inhibition,[1],22.1%
same,inhibition,[2],56.9% (active)
COc1ccccc1N(CC(=O)N/N=C(\C)c1ccccc1O)S(=O)(=O)c1ccc(C)cc1,inhibition,[1],12.9%
same,inhibition,[2],25.4%
same,inhibition,[3],-17.6%
same,inhibition,[4],14.3%
CCCCc1ccc(N/C(N)=N/c2nc(C)cc(C)n2)cc1,inhibition,[1],30.2%
same,inhibition,[2],32.1%
CCC(=O)Nc1ccc2c(c1)C(=O)N(C)[C@@H]1CC[C@@H](CC(=O)NCc3ccc(OC)cc3)O[C@H]1CO2,inhibition,[1],-18.1%
same,inhibition,[2],-9.9%
COC(=O)c1ccc(NC(=O)c2nc(S(=O)(=O)Cc3cccc(C)c3)ncc2Cl)cc1,inhibition,[1],46% (active)
same,inhibition,[2],53.4% (active)
CC(C)(C)c1ccc(Oc2ccc(NC(=O)c3ccco3)cn2)cc1,inhibition,[1],30.6%
same,inhibition,[2],42.2%
CC1CCC(C(C)C)C(OCC(O)CN2CCCC(C)C2)C1 (stereo not drawn),inhibition,[1],-4.71%
same,inhibition,[2],-16.1%
CCOc1ccc(/C=C/c2c([N+](=O)[O-])c(=O)n(C)c(=O)n2C)cc1,inhibition,[1],7.01%
same,inhibition,[2],2.26%
CCCCC(=O)Nc1ccc(C)c(S(=O)(=O)N2CCCCCC2)c1,inhibition,[1],-13.7%
same,inhibition,[2],18.4%
CC(C)COc1ccc(C/C(N)=N/n2cnnc2)cc1,inhibition,[1],22.1%
same,inhibition,[2],40.3%
C[C@@H]1CCN(C2CC2)S(=O)(=O)c2ccc(N3CCC[C@H]3C)cc2O1,inhibition,[1],-8.49%
same,inhibition,[2],-6.67%
CC(c1ccccc1)N1CCN(C(=O)CCl)CC1 (stereo not drawn),inhibition,[1],17.4%
same,inhibition,[2],43.9%
Cc1c(CCC(=O)N2CCC[C@H]2C(=O)O)c(=O)oc2c(C)c3oc4c(c3cc12)CCCC4,inhibition,[1],39% (active)
same,inhibition,[2],37.5%
N#CC1C=Cc2c(ccc3ccccc23)N1C(=O)c1ccccc1 (stereo not drawn),inhibition,[1],-39.9%
same,inhibition,[2],56.4% (active)
O=C(Nc1nc2cc3c(cc2s1)OCO3)C1=COCCO1,inhibition,[1],26.7%
same,inhibition,[2],70.3% (active)
Cc1ccc2cccc(NS(=O)(=O)c3ccccc3)c2n1,inhibition,[1],75.5% (active)
same,inhibition,[2],-19.5%
COc1cc(OC)cc(C(=O)NCC2CCN(C(=O)C(=O)c3cccs3)CC2)c1,inhibition,[1],18.9%
same,inhibition,[2],18%
Cc1cc(C)cc(NC(=O)Nc2cc(S(=O)(=O)N(C)C)ccc2C)c1,inhibition,[1],-9.93%
same,inhibition,[2],-21.3%
Cc1c(CCC(=O)N2CCC(C(=O)O)CC2)c(=O)oc2cc3oc4c(c3cc12)CCCC4,inhibition,[1],33.6%
same,inhibition,[2],61% (active)
O=C(CCl)Nc1ccc(C(=O)NCC2COc3ccccc3O2)cc1 (stereo not drawn),inhibition,[1],71.2% (active)
same,inhibition,[2],39.9%
COc1cccc(NC(=O)Nc2nnc(CC(=O)Nc3ccccc3)s2)c1,inhibition,[1],-11%
same,inhibition,[2],21.1%
O=C(c1c(F)cccc1F)N1CCN(S(=O)(=O)c2ccc3c(c2)OCCO3)CC1,inhibition,[1],-6.59%
same,inhibition,[2],23.6%
same,inhibition,[5],-10.6%
same,inhibition,[6],23.4%
O=C(c1ccc(CS(=O)Cc2ccc(Cl)cc2)o1)N1CCN(c2ccccn2)CC1 (stereo not drawn),inhibition,[1],-9.03%
same,inhibition,[2],-6.91%
COc1ccc2nc(Sc3c([N+](=O)[O-])nc(C)n3Cc3ccccc3)[nH]c2c1,inhibition,[1],13.1%
same,inhibition,[2],37.8%
O=C(NCCc1ccccc1)c1ccc2c(c1)OCO2,inhibition,[1],-13.4%
same,inhibition,[2],16.7%
Cc1cc(Nc2ccccc2)n(C(=O)c2ccc(N)cc2)n1,inhibition,[1],-71.3%
same,inhibition,[2],0.44%
CCNC(=O)COc1ccc(/C=C2\COc3ccccc3C2=O)cc1OC,inhibition,[1],3.8%
same,inhibition,[2],78.1% (active)
N#Cc1c([N+](=O)[O-])cc([N+](=O)[O-])cc1S(=O)(=O)Cc1ccccc1,inhibition,[1],96.4% (active)
same,inhibition,[2],98.5% (active)

# Reference: PubChem BioAssay
